Assay results published in PubChem BioAssay (EPA / NIEHS).
Records with an inconclusive call do not appear. Activity calls are given as the source filed them. The calls were made as follows: active = hit-call score of the fitted dose curve at least 0.9, where 1 is the maximum; inconclusive = response in the unintended direction; inactive = score below 0.9.

molecular target: human Vitamin D Receptor (VDR), VDR (gene 7421) (UniProt P11473); assay: ATG_VDR_TRANS: Attagene TRANS-FACTORIAL HepG2 Assay for human Vitamin D Receptor (VDR) (AID 2283022)
Sequence (P11473 whole entry, looked up, the tested form may be a part): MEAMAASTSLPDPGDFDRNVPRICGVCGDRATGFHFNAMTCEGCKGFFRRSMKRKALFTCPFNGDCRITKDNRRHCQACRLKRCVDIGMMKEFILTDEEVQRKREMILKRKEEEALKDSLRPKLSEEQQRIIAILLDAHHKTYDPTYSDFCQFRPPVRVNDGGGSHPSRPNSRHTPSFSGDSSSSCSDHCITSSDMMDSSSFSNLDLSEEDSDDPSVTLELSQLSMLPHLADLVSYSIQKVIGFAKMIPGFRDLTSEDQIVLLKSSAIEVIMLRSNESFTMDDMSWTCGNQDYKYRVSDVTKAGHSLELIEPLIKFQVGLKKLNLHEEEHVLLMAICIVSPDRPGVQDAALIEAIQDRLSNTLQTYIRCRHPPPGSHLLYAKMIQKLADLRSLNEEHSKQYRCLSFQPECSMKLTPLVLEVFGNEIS
Procedure, shortened: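 HepG2 cells were transiently transfected with GAL4-UAS reporter units and a chimeric VDR-Gal4 construct, then dosed for 24 hours. Reporter mRNA was quantified by RT-PCR, fluorescent labeling, HpaI digestion and capillary electrophoresis; gain of signal analysed vs DMSO.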

Question: Which outcome does the source give for COc1ccccc1OC here?
Answer: inactive

Question: How did the outcome turn out when O=C1C(Cl)=C(Cl)C(=O)c2ccccc21 was run?
Answer: inactive

Question: With Cc1ccc(N)cc1Cl as the compound, how does the outcome read?
Answer: inactive

Question: With CC1CN1P(=O)(N1CC1C)N1CC1C (centres undefined) as the compound, how does the outcome read?
Answer: inactive

Question: Which outcome does the source give for C[C@@H](Oc1ccc(Cl)cc1Cl)C(=O)O here?
Answer: inactive

Question: For Clc1ccc(C2(Cn3cncn3)CC(Br)CO2)c(Cl)c1 (centres undefined), which outcome is on record?
Answer: inactive

Question: For COc1ccc(OC)c(C=O)c1, which outcome is on record?
Answer: inactive

Question: Which outcome does the source give for OCC(O)CCl (centres undefined) here?
Answer: inactive

Question: Which outcome does the source give for O=C(CCl)CCl here?
Answer: inactive

Question: Which outcome does the source give for O=C(O)Cc1ccccc1 here?
Answer: inactive

Question: Which outcome does the source give for CC(=O)c1cc(C(C)(C)C)cc2c1CCC2(C)C here?
Answer: inactive

Question: With CCCCOCCOC(C)=O as the compound, how does the outcome read?
Answer: inactive

Question: Which outcome does the source give for CN(CCCC(=O)c1cccnc1)N=O here?
Answer: inactive

Question: How did the outcome turn out when CC(=O)C=C(C)C was run?
Answer: inactive

Question: Which outcome does the source give for COc1ccc(C=O)cc1 here?
Answer: inactive

Question: How did the outcome turn out when Nc1cccc(Cl)c1 was run?
Answer: inactive

Question: CCOC(=O)Nc1cccc(OC(=O)Nc2ccccc2)c1 was tested. Which outcome did it give?
Answer: inactive

Question: With COS(=O)(=O)c1ccc(C)cc1 as the compound, how does the outcome read?
Answer: inactive

Question: With CC1(C)CCC(Cc2ccc(Cl)cc2)C1(O)Cn1cncn1 (centres undefined) as the compound, how does the outcome read?
Answer: inactive

Question: With CCC(=O)c1ccccc1 as the compound, how does the outcome read?
Answer: inactive

Question: For C=CC#N, which outcome is on record?
Answer: inactive

Question: For COP(=O)(OC)OC, which outcome is on record?
Answer: inactive

Question: Nc1ccc(N=Nc2ccc(-c3ccc(N=Nc4c(S(=O)(=O)O)cc5cc(S(=O)(=O)O)c(N=Nc6ccccc6)c(O)c5c4N)cc3)cc2)c(N)c1 was tested. Which outcome did it give?
Answer: inactive

Question: Which outcome does the source give for CCOP(=O)(CN(CCO)CCO)OCC here?
Answer: inactive

Question: With ClCc1ccccn1 as the compound, how does the outcome read?
Answer: inactive

Question: With N#CN=C(N)N as the compound, how does the outcome read?
Answer: inactive

Question: With Clc1nc(Cl)nc(Cl)n1 as the compound, how does the outcome read?
Answer: inactive

Question: For CCC[CH2][Sn]([CH2]CCC)([CH2]CCC)[O]C(=O)c1ccccc1, which outcome is on record?
Answer: inactive

Question: How did the outcome turn out when C[C@H]1O[C@@H](O[C@H]2[C@@H](O)C[C@H](O[C@H]3[C@@H](O)C[C@H](O[C@H]4CC[C@@]5(C)[C@H](CC[C@@H]6[C@@H]5CC[C@]5(C)[C@@H](C7=CC(=O)OC7)CC[C@]65O)C4)O[C@@H]3C)O[C@@H]2C)C[C@H](O)[C@@H]1O was run?
Answer: inactive

Question: How did the outcome turn out when C=CC(=O)N(C)C was run?
Answer: inactive

Question: Which outcome does the source give for CC(=[OH+])/C=C(/C)[O-].CC(=[OH+])/C=C(/C)[O-].CC(=[OH+])/C=C(/C)[O-].[Al] here?
Answer: inactive

Question: N#CCc1ccc(Cl)cc1 was tested. Which outcome did it give?
Answer: inactive

Question: How did the outcome turn out when CCc1ccccc1N was run?
Answer: inactive

Question: For CCCCCCCCSC(=O)Oc1cc(Cl)nnc1-c1ccccc1, which outcome is on record?
Answer: inactive

Question: How did the outcome turn out when CC(C)C1CCC(Cc2ccc(Cl)cc2)C1(O)Cn1cncn1 (centres undefined) was run?
Answer: inactive

Question: With c1ccc(N=NNc2ccccc2)cc1 as the compound, how does the outcome read?
Answer: inactive

Question: With C1CCC(NC2CCCCC2)CC1 as the compound, how does the outcome read?
Answer: inactive

Question: For O=P(O)(O)CN(CP(=O)(O)O)CP(=O)(O)O, which outcome is on record?
Answer: inactive

Question: With COc1cccc(C=O)c1 as the compound, how does the outcome read?
Answer: inactive
